# Results published in the OligoGym collection.
# Experiments:
# Test in all cases: pooled miR-30 sensor sort-seq; sequence = guide strand
# Settings in all cases: shRNA
# COMMD1 = biological target: COMMD1
# COMMD10 = biological target: COMMD10
# COL4A3BP = biological target: COL4A3BP
# COMMD8 = biological target: COMMD8
# COPS7A = biological target: COPS7A
# CRTAM = biological target: CRTAM
# CSGALNACT1 = biological target: CSGALNACT1
# CSH1 = biological target: CSH1
# CYLC1 = biological target: CYLC1
# DAGLA = biological target: DAGLA
# CYorf15A = biological target: CYorf15A
# CYTH1 = biological target: CYTH1
# CYTH4 = biological target: CYTH4
# DCPS = biological target: DCPS
# DNAJC13 = biological target: DNAJC13
# DNMT3L = biological target: DNMT3L
# DPRX = biological target: DPRX
# EEF1B2 = biological target: EEF1B2
# EHD3 = biological target: EHD3
# EIF3M = biological target: EIF3M
# ENAM = biological target: ENAM
# EPDR1 = biological target: EPDR1
# EPHX1 = biological target: EPHX1
# EPHX2 = biological target: EPHX2
# ETFB = biological target: ETFB
# FAM162A = biological target: FAM162A
# FAM178A = biological target: FAM178A
# FAM22F = biological target: FAM22F
# FAM73A = biological target: FAM73A
# Note: reference of the scale not given here.
sequence,measurement,setting,value
TGATACTTTCTTCTACCTCTGA,sensor-assay potency score (higher = more potent),COMMD1,-0.273
TTAACAATGATCTCTATTGGTT,sensor-assay potency score (higher = more potent),COMMD10,-0.722
TTCCACAAGAACTTTCTCCAGG,sensor-assay potency score (higher = more potent),COMMD10,-0.261
TTATTTTTCAAAACTACCCAAC,sensor-assay potency score (higher = more potent),COL4A3BP,-0.396
TAAGGTACACATCTTATCTTGT,sensor-assay potency score (higher = more potent),COMMD10,0.795
TTAGCTACATATGTAATCTTGC,sensor-assay potency score (higher = more potent),COL4A3BP,0.206
TATTTTGTGAAGAAGCTGCGGG,sensor-assay potency score (higher = more potent),COMMD8,0.366
TTGAGCTGAGTGCCTTGACTGA,sensor-assay potency score (higher = more potent),COMMD1,-0.799
TTGTCTAAGATGAATGTTCTCT,sensor-assay potency score (higher = more potent),COMMD10,0.187
TATAATGGCAACAGGTGTGTGT,sensor-assay potency score (higher = more potent),COMMD1,0.267
TTAGTGGAGGAAGATTCCGGGC,sensor-assay potency score (higher = more potent),COPS7A,-0.887
TTTTCTTTCTTGCCAGTCCTAA,sensor-assay potency score (higher = more potent),CRTAM,-0.265
TATTAGTACAAACCATTCCTTC,sensor-assay potency score (higher = more potent),CSGALNACT1,-0.885
TTAAATTTCATAAACTACCAGT,sensor-assay potency score (higher = more potent),CSGALNACT1,-0.16
TACTCGGGCACCTAGAAGCCAC,sensor-assay potency score (higher = more potent),CSH1,-1.13
TTTCTTGTCATCTTTCTTGACA,sensor-assay potency score (higher = more potent),CYLC1,-0.649
TTGATTTATCATTTGTACCTCT,sensor-assay potency score (higher = more potent),CYLC1,0.236
ATTCTTGGCAGTGAGGTCGTTG,sensor-assay potency score (higher = more potent),DAGLA,-0.825
TACAACATGGAGTTGCTGCTTT,sensor-assay potency score (higher = more potent),CYorf15A,0.408
TCGTTCTCTATTAAGAACTGGA,sensor-assay potency score (higher = more potent),CYTH1,-0.271
TTGAGGTCGAGGTACTTGGTGT,sensor-assay potency score (higher = more potent),DAGLA,-0.552
TTCTTTGTTATAAAGTCACGGC,sensor-assay potency score (higher = more potent),CYorf15A,-0.192
TGATCCTCTGTAACTCTTCCGT,sensor-assay potency score (higher = more potent),CYTH4,-0.462
TAACTTGGTCTTTATTGTCGGG,sensor-assay potency score (higher = more potent),CYTH1,-0.54
TCTGCTTTCTCTCTTAACCCAC,sensor-assay potency score (higher = more potent),CYorf15A,-0.243
TGCACTGACAATATCGCTGGGC,sensor-assay potency score (higher = more potent),CYTH1,0.0607
TTGTCGGTCAGGATGAACCAGC,sensor-assay potency score (higher = more potent),CYTH4,-0.768
TATCTTTTCCATTATTTGCTTT,sensor-assay potency score (higher = more potent),CYorf15A,-0.915
TAGCAGGTGTCTGTGGACTGGA,sensor-assay potency score (higher = more potent),CYTH4,-0.452
TTCATGGACACAAAGCGCTCGA,sensor-assay potency score (higher = more potent),CYTH4,-0.11
TTGAGCAGCCAACCCTCCCGGT,sensor-assay potency score (higher = more potent),CYTH4,-1.04
TTATTTGCTTTACAAAGTCTAG,sensor-assay potency score (higher = more potent),CYorf15A,-0.983
TCCATGTTGAACTTCTTGCGCC,sensor-assay potency score (higher = more potent),CYTH4,-1.08
TTGTTTTCTAAACTCTAAGAGC,sensor-assay potency score (higher = more potent),DAGLA,-0.925
TTTCTTCTTGTCATGGTCCACC,sensor-assay potency score (higher = more potent),DAGLA,-0.657
AAGACTTTTTCTTTGTTCCTGT,sensor-assay potency score (higher = more potent),CYorf15A,0.524
TTTTCTAAACTCTAAGAGCCAC,sensor-assay potency score (higher = more potent),DAGLA,-0.539
AAGGACAACACGTAGCAGGTGT,sensor-assay potency score (higher = more potent),CYTH4,0.877
TGTAACTCTTCCGTCTCCCCGC,sensor-assay potency score (higher = more potent),CYTH4,-0.31
TAGGAAACACTTGAGAACCAGG,sensor-assay potency score (higher = more potent),CYTH1,-0.778
TTAAGTACAAAAAAAGTCTGGG,sensor-assay potency score (higher = more potent),DAGLA,0.278
TATACAATATACAGAAACCTTT,sensor-assay potency score (higher = more potent),DAGLA,-0.353
TTGTGCATTTACAACATGGAGT,sensor-assay potency score (higher = more potent),CYorf15A,-0.696
TTTTACAGCAATATTAGTTTGG,sensor-assay potency score (higher = more potent),DAGLA,0.015
ATTTACAACATGGAGTTGCTGC,sensor-assay potency score (higher = more potent),CYorf15A,-0.262
TTGAGGTTGGCGAACTCGTGGC,sensor-assay potency score (higher = more potent),CYTH4,-0.377
TACTTCTGCTATCTCATCCTTC,sensor-assay potency score (higher = more potent),CYTH1,0.117
TTGGAGTTGATTATTAACTAAA,sensor-assay potency score (higher = more potent),CYorf15A,-1.56
TAGAAGTCCGGATCTTGTCAGC,sensor-assay potency score (higher = more potent),DAGLA,-0.641
TTTCGGTGCCACTTGATCCTCT,sensor-assay potency score (higher = more potent),CYTH4,-0.308
TTCTGCTATCTCATCCTTCAGC,sensor-assay potency score (higher = more potent),CYTH1,-0.329
TAAAGCTTGCTGACCAGACGGA,sensor-assay potency score (higher = more potent),CYorf15A,0.11
TTGGATATAGCACCCATCCTGC,sensor-assay potency score (higher = more potent),CYTH4,-0.488
TTGCATTGTAAAGCTTGCTGAC,sensor-assay potency score (higher = more potent),CYorf15A,-0.311
TTTGTAGCGGAGCATCTCTTGT,sensor-assay potency score (higher = more potent),DAGLA,-1.44
TTGCTTTACAAAGTCTAGTAGG,sensor-assay potency score (higher = more potent),CYorf15A,-0.465
TTGTAGTTCTCCAGCACCTTGT,sensor-assay potency score (higher = more potent),DAGLA,-0.221
ATTCCTGTAGTCATCTCCCGTC,sensor-assay potency score (higher = more potent),DCPS,-0.108
TTCAATTACATTGCTTTGCAGT,sensor-assay potency score (higher = more potent),DNAJC13,-0.243
TGTGACATCAACCACATGCTTC,sensor-assay potency score (higher = more potent),DNMT3L,-0.297
TCTTAGTGAACATGGTTCGTTT,sensor-assay potency score (higher = more potent),DPRX,-0.457
TATCTGTTCCAACTTTATCATC,sensor-assay potency score (higher = more potent),EEF1B2,-1.68
TTGAATGCTTCTGACGCACTCC,sensor-assay potency score (higher = more potent),EEF1B2,0.113
TTCAGCACCACTCGCATCTTGT,sensor-assay potency score (higher = more potent),EHD3,-0.387
TGCAAACTCGTCGTCGTCCAGC,sensor-assay potency score (higher = more potent),EHD3,-1.01
TACAGGAGTATTCTTATCCATC,sensor-assay potency score (higher = more potent),EIF3M,-1.23
TTAACAACTGCAGTCTCAGAGA,sensor-assay potency score (higher = more potent),EIF3M,-0.725
TTCTTTATAGAACATGGTGTGT,sensor-assay potency score (higher = more potent),ENAM,-0.573
TAGTCTCATATCCATCTCCAGC,sensor-assay potency score (higher = more potent),EPDR1,-1.45
TATTCAAATAATCTCTTGCAGG,sensor-assay potency score (higher = more potent),EPDR1,-0.781
TCTCCTTGTAGAAGCGCTGGGA,sensor-assay potency score (higher = more potent),EPHX1,-0.317
TTCAGCTCACACATCAGCTGGG,sensor-assay potency score (higher = more potent),EPHX2,0.39
TAAAACTCGTAGAAAGAGCCGG,sensor-assay potency score (higher = more potent),EPHX1,-0.339
AACTGCTGCACATAGAACTGGA,sensor-assay potency score (higher = more potent),EPHX2,-0.354
TTTATGGAGAAATTCTTGGGGA,sensor-assay potency score (higher = more potent),EPHX2,0.378
TACTTGAACCTCACCCACTTTT,sensor-assay potency score (higher = more potent),EPHX1,-0.563
TTCAATCTTAGTCTTGAAGTGA,sensor-assay potency score (higher = more potent),EPHX1,-0.0669
TAGAACTGGATTTCCTCCTCAG,sensor-assay potency score (higher = more potent),EPHX2,0.253
TTTCTGGCTGAAATCGCCTTGT,sensor-assay potency score (higher = more potent),EPHX2,-0.617
TTGTCCCGGGAGATGAACCAGT,sensor-assay potency score (higher = more potent),EPHX1,-1.24
TTGGAGTTGAAGCCATAGTGGA,sensor-assay potency score (higher = more potent),EPHX1,-0.99
TTGTCCAGTAGAGCATGACGTT,sensor-assay potency score (higher = more potent),EPHX1,-1.4
TCGCTTGCTCTGAAGAGGCTTT,sensor-assay potency score (higher = more potent),EPHX2,-0.734
ATCAGCTTGTAAAAGATCCTGG,sensor-assay potency score (higher = more potent),EPHX1,-0.191
TGGATCTCCTCATCTGACGTTT,sensor-assay potency score (higher = more potent),EPHX1,-0.892
TATCAGGAAGTCAAAGTGCATC,sensor-assay potency score (higher = more potent),EPHX2,-1.33
TTCTCCTTGTAGAAGCGCTGGG,sensor-assay potency score (higher = more potent),EPHX1,-0.596
AAAGTTTCCTCTTTGTCCCGGG,sensor-assay potency score (higher = more potent),EPHX1,0.0687
AAAACTCGTAGAAAGAGCCGGG,sensor-assay potency score (higher = more potent),EPHX1,0.199
TTTTATGGAGAAATTCTTGGGG,sensor-assay potency score (higher = more potent),EPHX2,0.765
TCTCCTTACATAACACTTCCAT,sensor-assay potency score (higher = more potent),EPHX2,-0.551
TTAGAGGACCTCTGAAACCAGA,sensor-assay potency score (higher = more potent),EPHX2,-0.75
TTCTTGGAAGTAGAGCTGGTAA,sensor-assay potency score (higher = more potent),EPHX2,-0.749
TCATCTGACGTTTCCACCTTGA,sensor-assay potency score (higher = more potent),EPHX1,-0.126
TTCAAAAACGTGCTCATCGCTC,sensor-assay potency score (higher = more potent),EPHX1,-0.238
TTGTAAAAGATCCTGGCGGTGG,sensor-assay potency score (higher = more potent),EPHX1,-0.0602
TCTGAAACCAGACTTCTTGAAC,sensor-assay potency score (higher = more potent),EPHX2,-0.948
TTCTTTTATGGAGAAATTCTTG,sensor-assay potency score (higher = more potent),EPHX2,-0.837
TCTTAGTCTTGAAGTGAGGGTA,sensor-assay potency score (higher = more potent),EPHX1,0.435
TTGGTCAGCAGGTCGTCCAGGG,sensor-assay potency score (higher = more potent),EPHX1,-0.558
TAGGAATAGGAGATGAGCTTTG,sensor-assay potency score (higher = more potent),EPHX1,-0.367
AACTTCTCTAGAATATAGGCAG,sensor-assay potency score (higher = more potent),EPHX1,-0.342
TGGTTCTTGGAAGTAGAGCTGG,sensor-assay potency score (higher = more potent),EPHX2,-0.725
TAGTGAATCCTTTCTTCCTGAG,sensor-assay potency score (higher = more potent),EPHX2,-0.285
TCGTCCAGGGAGAACTTCCTTT,sensor-assay potency score (higher = more potent),EPHX1,-1.04
TCTCTCAGCACGGTCGTCCAGC,sensor-assay potency score (higher = more potent),EPHX2,-0.771
TCATGCTTCTGGGTCATCCAGC,sensor-assay potency score (higher = more potent),EPHX1,-0.602
TCAATCTTAGTCTTGAAGTGAG,sensor-assay potency score (higher = more potent),EPHX1,-0.441
TATTCTTCTATTTCGGGAGGAG,sensor-assay potency score (higher = more potent),EPHX2,0.331
TTCCATGCAATATTCTTCTATT,sensor-assay potency score (higher = more potent),EPHX2,-0.473
TTTGATACTCTCCAAAGGGGAC,sensor-assay potency score (higher = more potent),EPHX2,-0.915
TTGGCTTTCATGATGTTGGGCA,sensor-assay potency score (higher = more potent),ETFB,0.503
TTCTTCTTGGCTTTCATGATGT,sensor-assay potency score (higher = more potent),ETFB,-0.521
TAGATAGCTGATCTTCACTCGC,sensor-assay potency score (higher = more potent),FAM162A,0.225
TTAAAGTCTCGTGTCTTTGGGC,sensor-assay potency score (higher = more potent),FAM162A,0.109
TAGACAATCTACTTCCTCCATA,sensor-assay potency score (higher = more potent),FAM178A,-0.597
TTTTTCTTGAGAGATGTCCATT,sensor-assay potency score (higher = more potent),FAM178A,-1.17
AAGGACTTGAGTCCAACCTGGC,sensor-assay potency score (higher = more potent),FAM22F,-0.389
TTGACAGGAGACTCTCCAGGGA,sensor-assay potency score (higher = more potent),FAM22F,-0.14
TAGACAACTACTTGTATGCCTC,sensor-assay potency score (higher = more potent),FAM73A,-0.255
